Results reported in PubChem BioAssay (Tox21).
Results filed as inconclusive are left out. Active and inactive are the calls of the source. Unless noted, calls come from the whole dose curve; as a rule, active = well fitted curve in the direction sought with a large enough effect in the repeat runs; inconclusive = weak or mixed curves; inactive = no such curve, though single readings can be large; an effect the other way counts as inactive or inconclusive.

Legend:
[1] = qHTS assay to identify small molecule agonists of the peroxisome proliferator-activated receptor delta (PPARd) signaling pathway - cell viability counter screen (AID 743211); note: nearly all actives have a fitted effect of over 55% in size
Procedure, shortened: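 Counter screen for cytotoxicity run in parallel with the PPARd reporter screen. Beta-lactamase reporter HEK293H cells exposed to compounds 17 h; ATP-based CellTiter-Glo luminescence quantified viability.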

[2] = qHTS assay to identify small molecule antagonists of the peroxisome proliferator-activated receptor delta (PPARd) signaling pathway - cell viability counter screen (AID 743213); note: nearly all actives have a fitted effect of over 50% in size
Procedure, shortened: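 Viability counter-screen, qHTS format: PPARd-bla HEK293H, L165041 300 nM final, 17 h compound exposure at 37 C, CellTiter-Glo luminescence after 30 min RT.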

[3] = molecular target: Peroxisome proliferator-activated receptor delta (Homo sapiens) (UniProt Q03181); experiment: qHTS assay to identify small molecule antagonists of the peroxisome proliferator-activated receptor delta (PPARd) signaling pathway (AID 743215; active = well fitted inhibition curve with a large enough effect in the signal ratio in the repeat runs, not every such curve was filed as active; the % refers to the signal ratio;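 note: cells stimulated with agonist L165041 at 300 nM final during compound exposure; series mostly up to about 62 µM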)
Procedure, shortened: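 Agonist L165041 (300 nM final) added with compound to PPARd-bla HEK293H UAS-bla reporter cells; 17 h incubation at 37 C. Read-out: LiveBLAzer FRET substrate, 2 h at room temperature, fluorescence intensity.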

[4] = qHTS assay to identify small molecule agonists of the farnesoid-X-receptor (FXR) signaling pathway - cell viability counter screen (AID 743218); note: nearly all actives have a fitted effect of over 45% in size
Procedure, shortened: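 Viability counter screen in the same wells: CellTiter-Glo luminescence, 30 min room-temperature incubation, measured after the beta-lactamase read. Cells were GeneBLAzer FXR-UAS-bla HEK 293T, compound-treated 16 h at 37C.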

[5] = molecular target: Vitamin D3 receptor (Homo sapiens) (UniProt P11473); experiment: qHTS assay to identify small molecule agonists of the vitamin D receptor (VDR) signaling pathway (AID 743222; calls by dose curve)
Procedure, shortened: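 Agonist mode, beta-lactamase reporter: fluorescence from LiveBLAzer B/G FRET substrate (2 h, room temperature) read after 16 h compound treatment at 37 C of VDR-bla cells, which were pre-incubated 4 h after seeding.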

[6] = molecular target: Vitamin D3 receptor (Homo sapiens) (UniProt P11473); experiment: qHTS assay to identify small molecule antagonists of the vitamin D receptor (VDR) signaling pathway (AID 743223; active = well fitted inhibition curve with a large enough effect in the signal ratio in the repeat runs, not every such curve was filed as active; the % refers to the signal ratio)
Procedure, shortened: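 Cells carrying a VDR-driven beta-lactamase reporter (VDR-bla) were co-treated with compound and 3 nM final 1alpha,25-dihydroxyvitamin D3 for 16 h at 37C; reporter activity was measured as FRET substrate fluorescence after 2 h at room temperature.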

[7] = qHTS assay to identify small molecule agonists of the vitamin D receptor (VDR) signaling pathway - cell viability counter screen (AID 743224); note: series mostly up to about 63 µM; nearly all actives have a fitted effect of over 50% in size
Procedure, shortened: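 Counter screen run in the same wells as the VDR-bla reporter assay: CellTiter-Glo luminescence, 30 min at room temperature, after 16 h compound treatment at 37C of cells pre-plated for 4 h.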

[8] = qHTS assay to identify small molecule antagonists of the vitamin D receptor (VDR) signaling pathway - cell viability counter screen (AID 743225); note: nearly all actives have a fitted effect of over 50% in size
Procedure, shortened: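 HEK293T VDR-bla; cpd + 1a,25-(OH)2D3 3 nM final, 16 h 37C/5% CO2; B/G FRET substrate 2 h RT; then CellTiter-Glo 30 min RT, luminescence.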

[9] = qHTS assay to identify small molecule agonists of the NFkB signaling pathway (AID 1159509; active = well fitted curve in the direction sought with a large enough effect in the signal ratio in the repeat runs, not every such curve was filed as active; the % refers to the signal ratio; note: series mostly up to about 61 µM)
Procedure, shortened: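 Beta-lactamase reporter assay run in quantitative high-throughput format on an NF-kB-responsive ME-180 line, with 5 hr compound treatment and a FRET-based blue/green fluorescence readout.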

[10] = qHTS assay to identify small molecule agonists of the NFkB signaling pathway - cell viability counter screen (AID 1159515; calls by dose curve; note: series mostly up to about 61 µM; nearly all actives have a fitted effect of over 55% in size)
Procedure, shortened: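 Read by CellTiter-Glo luminescence (30 min, room temperature) in the wells also used for the beta-lactamase FRET read. ME-180 NFkB-bla cells at 2,000 per well were plated overnight, then exposed to compound for 5 hr at 37 C.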

[11] = qHTS assay to identify small molecule agonists of the endoplasmic reticulum stress response signaling pathway (AID 1159516; active = well fitted activation curve with a large enough effect in the signal ratio in the repeat runs, not every such curve was filed as active; the % refers to the signal ratio)
Procedure, shortened: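 Ratiometric FRET readout (405 nm excitation; 460 and 530 nm emission) of a beta-lactamase gene driven by the ER stress response element, after 2 hr substrate loading. HeLa ESRE-bla cells were seeded overnight and treated with compounds for only 5 hr at 37 C.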

[12] = qHTS assay to identify small molecule agonists of the endoplasmic reticulum stress response signaling pathway - cell viability counter screen (AID 1159517; calls by dose curve; note: series mostly up to about 61 µM; nearly all actives have a fitted effect of over 50% in size)
Procedure, shortened: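 Cytotoxicity of test compounds toward ESRE-bla HeLa cells was assessed after 5 hr exposure. The luminescent CellTiter-Glo signal was measured 30 min after reagent addition.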

[13] = qHTS assay to identify small molecule antagonists of the retinoid-related orphan receptor gamma (ROR-gamma) signaling pathway - cell viability counter screen (AID 1159520); note: nearly all actives have a fitted effect of over 50% in size
Procedure, shortened: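 Tet-on ROR gamma CHO cells (1,000/well) were plated 4 hr, given compounds in DMSO for 2 hr at 37 C, then induced with 1 uM final doxycycline for 16 hr. Viability was read as ATP by CellTiter-Glo luminescence after 30 min.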

[14] = molecular target: Nuclear receptor ROR-gamma (Homo sapiens) (UniProt P51449); experiment: qHTS assay to identify small molecule antagonists of the retinoid-related orphan receptor gamma (ROR-gamma) signaling pathway (AID 1159521)
Procedure, shortened: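 Cells were plated, rested 4 h at 37 C, exposed to compounds for 2 h, then given 1 uM final doxycycline hyclate to induce RORγ expression. After 16 h, ONE-Glo luminescence from the ROR response element reporter was measured.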

[15] = qHTS assay to identify small molecule agonists of the AP-1 signaling pathway - cell viability counter screen (AID 1159525; calls by dose curve; note: nearly all actives have a fitted effect of over 55% in size)
Procedure, shortened: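 Each titration point was normalised to DMSO and tetra n-octyl ammonium bromide controls. The read was Cell Titer Glo luminescence after 30 min at RT, following 5 h compound exposure of ME-180 AP-1-bla cells at 37 °C.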

[16] = molecular target: Peroxisome proliferator-activated receptor delta (Homo sapiens) (UniProt Q03181); experiment: qHTS assay to identify small molecule agonists of the peroxisome proliferator-activated receptor delta (PPARd) signaling pathway (AID 743212; calls by dose curve;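 note: HEK293H cells with PPARd UAS beta-lactamase reporter GeneBLAzer system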)
Procedure, shortened: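 Beta-lactamase reporter read by fluorescence (LiveBLAzer B/G FRET, 2 h, room temperature). Test agents, in DMSO, incubated at 37 C with PPARd-bla HEK293H cells.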

[17] = molecular target: Bile acid receptor (Homo sapiens) (UniProt Q96RI1); experiment: qHTS assay to identify small molecule antagonists of the farnesoid-X-receptor (FXR) signaling pathway (AID 743217; active = well fitted inhibition curve with a large enough effect in the signal ratio in the repeat runs, not every such curve was filed as active; the % refers to the signal ratio)
Procedure, shortened: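 Antagonist mode: chenodeoxycholic acid at 50 uM final stimulates a UAS-driven beta-lactamase reporter in HEK 293T FXR-bla cells during 16 h, 37C compound exposure. Read-out is FRET substrate fluorescence after 2 h at room temperature.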

[18] = molecular target: Bile acid receptor (Homo sapiens) (UniProt Q96RI1); experiment: qHTS assay to identify small molecule agonists of the farnesoid-X-receptor (FXR) signaling pathway (AID 743220; active = well fitted activation curve with a large enough effect in the signal ratio in the repeat runs, not every such curve was filed as active; the % refers to the signal ratio)
Procedure, shortened: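 FXR-UAS-bla HEK 293T cells carrying a UAS-driven beta-lactamase reporter were plated for 5 h at 37C/5% CO2, then exposed to DMSO-dissolved Tox21 10K compounds for 16 h at 37C. A LiveBLAzer B/G FRET substrate was loaded for 2 h at room temperature before fluorescence reading.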

[19] = qHTS assay to identify small molecule antagonists of the farnesoid-X-receptor (FXR) signaling pathway - cell viability counter screen (AID 743221; active = well fitted cell-killing curve with a large enough effect in the repeat runs, not every such curve was filed as active; note: nearly all actives have a fitted effect of over 50% in size)
Procedure, shortened: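 Multiplexed counter screen: viability of FXR-bla HEK 293T cells under agonist stimulation by chenodeoxycholic acid (50 uM, final) and test compound for 16 h at 37 C, measured by CellTiter-Glo luminescence in the reporter wells.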

Measured: Potency

Vitamin D3 receptor (Homo sapiens), sequence (P11473 whole entry, looked up): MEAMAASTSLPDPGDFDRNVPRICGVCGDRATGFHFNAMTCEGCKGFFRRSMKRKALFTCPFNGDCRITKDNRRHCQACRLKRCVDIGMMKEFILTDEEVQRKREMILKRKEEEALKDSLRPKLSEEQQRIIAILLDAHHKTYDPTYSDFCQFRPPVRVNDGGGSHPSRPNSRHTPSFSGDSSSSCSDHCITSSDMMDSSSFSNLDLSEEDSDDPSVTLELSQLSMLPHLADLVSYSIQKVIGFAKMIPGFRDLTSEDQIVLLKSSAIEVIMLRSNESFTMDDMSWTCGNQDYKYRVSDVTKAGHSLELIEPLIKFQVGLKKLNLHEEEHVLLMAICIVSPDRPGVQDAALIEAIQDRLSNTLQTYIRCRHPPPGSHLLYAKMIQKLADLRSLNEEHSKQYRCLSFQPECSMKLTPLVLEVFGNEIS
Bile acid receptor (Homo sapiens), sequence (Q96RI1 whole entry, looked up): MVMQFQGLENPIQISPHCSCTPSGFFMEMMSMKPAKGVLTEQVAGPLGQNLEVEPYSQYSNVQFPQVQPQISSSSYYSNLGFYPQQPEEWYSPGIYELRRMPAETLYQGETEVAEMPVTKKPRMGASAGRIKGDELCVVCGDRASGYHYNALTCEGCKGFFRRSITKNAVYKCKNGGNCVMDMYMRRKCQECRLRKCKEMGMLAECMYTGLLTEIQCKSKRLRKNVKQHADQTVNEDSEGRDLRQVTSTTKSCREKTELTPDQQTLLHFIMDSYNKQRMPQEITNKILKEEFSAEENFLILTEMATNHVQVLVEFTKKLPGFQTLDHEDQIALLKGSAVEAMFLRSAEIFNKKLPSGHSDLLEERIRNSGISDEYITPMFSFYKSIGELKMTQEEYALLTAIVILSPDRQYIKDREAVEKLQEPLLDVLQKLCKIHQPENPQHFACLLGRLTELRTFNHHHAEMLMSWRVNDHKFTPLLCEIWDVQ
Peroxisome proliferator-activated receptor delta (Homo sapiens), sequence (Q03181 whole entry, looked up): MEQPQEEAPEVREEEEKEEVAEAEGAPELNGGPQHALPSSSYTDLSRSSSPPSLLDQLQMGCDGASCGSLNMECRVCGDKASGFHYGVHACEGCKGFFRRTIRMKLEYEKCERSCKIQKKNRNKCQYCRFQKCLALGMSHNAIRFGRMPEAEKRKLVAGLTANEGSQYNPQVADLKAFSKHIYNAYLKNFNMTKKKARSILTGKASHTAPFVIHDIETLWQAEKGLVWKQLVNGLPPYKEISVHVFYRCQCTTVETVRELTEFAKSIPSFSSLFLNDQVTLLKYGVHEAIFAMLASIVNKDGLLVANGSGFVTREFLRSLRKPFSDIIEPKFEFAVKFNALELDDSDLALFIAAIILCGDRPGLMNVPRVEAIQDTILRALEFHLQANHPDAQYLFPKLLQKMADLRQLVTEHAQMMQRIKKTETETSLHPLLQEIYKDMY

Nc1ccc2ccccc2c1S(=O)(=O)O
not listed: [16] | [17] | [18] | [19]
inactive: all other assays above

CNCCC(Oc1ccccc1OC)c1ccccc1 (centres undefined)
not listed: [8]
inactive: all other assays above

C=CC(C)(O)CC/C=C(\C)CCC=C(C)C (centres undefined)
not listed: [2] | [5] | [6] | [8] | [19]
inactive: all other assays above

CC(C)C1=CC2=CC[C@@H]3[C@](C)(CCC[C@@]3(C)C(=O)O)[C@H]2CC1
not listed: [2] | [3] | [4] | [5] | [17] | [18]
inactive: all other assays above

CC(C)(C)c1ccc(OC(=O)c2ccccc2O)cc1
not listed: [3] | [7] | [8] | [16] | [17]
inactive: all other assays above

Nc1ccc(Oc2ccc(N)c(N)c2)cc1
not listed: [8] | [16] | [17]
inactive: all other assays above

CC1=C2[C@H](/C=C(\C)C(=O)O)CC[C@@H](C)[C@H]2CC1
not listed: [3] | [5] | [6] | [16] | [17]
inactive: all other assays above

CC(C)=CCC[C@](C)(O)[C@@H]1CC=C(C)CC1
not listed: [3] | [6] | [7] | [17] | [18] | [19]
inactive: all other assays above

C[C@]12CCC(=O)C=C1CC[C@@H]1[C@@H]2CC[C@@]2(C)[C@H]1CC[C@]2(O)C(=O)CO
not listed: [17] | [18]
inactive: all other assays above
